Measured values published in PubChem BioAssay AID2316 (Broad Institute, 2010).
The whole screen tested about 29,000 compounds, of which fewer than 10 were called active. Not all results are given here. Unmarked numbers belong to inactive results. No rule for the calls is given here.

Assay: activators reversing PD-1 mediated T-cell inhibition, primary screen, luminescence, primary human CD4 T cells, PD-L1 beads (AID 2316);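 also: 0% = median vehicle wells and 100% = positive control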
Details: CellTiter-Glo 96 h, hits give high values
Compound C[C@@H]1CCCCO[C@H](CN(C)S(=O)(=O)c2cccs2)[C@@H](C)CN([C@H](C)CO)C(=O)c2cc(NC(=O)Nc3ccccc3)ccc2O1 has an activation of -1.94%. COc1ccc(NC(=O)Nc2ccc3c(c2)CC(=O)N([C@@H](C)CO)C[C@H](C)[C@@H](CN(C)Cc2ccc4c(c2)OCO4)O3)cc1 showed an activation of 0.816%. With COc1ccc(S(=O)(=O)Nc2ccc3c(c2)C(=O)N([C@H](C)CO)C[C@H](C)[C@@H](CN(C)S(C)(=O)=O)OCCCC[C@@H](C)O3)cc1 the activation was 0.638%. Work on C[C@@H]1CN([C@@H](C)CO)C(=O)c2cc(NC(=O)Nc3ccccc3)ccc2O[C@@H]1CN(C)Cc1ccccc1 yielded an activation of 1.95%. Compound C[C@@H]1CN([C@H](C)CO)C(=O)c2cc(NS(=O)(=O)c3ccccc3)ccc2O[C@H]1CN(C)C(=O)Nc1ccc2c(c1)OCO2 has an activation of 1.11%. Compound COc1ccc(N(Cc2cc3ccccc3[nH]c2=O)C(=O)c2cccc(OC)c2)cc1 has an activation of 1.92%. Work on C[C@H]1CN([C@@H](C)CO)C(=O)c2cccc(NC(=O)c3cnccn3)c2O[C@@H]1CN(C)Cc1ccc(Oc2ccccc2)cc1 yielded an activation of -2.26%. Cc1ccc(C23CC4CC(CC(CN)(C4)C2)C3)cc1C showed an activation of -7.62%. O=C(Nc1ccccc1)C(=S)Nc1ccccc1 showed an activation of -0.0947%. Cc1noc(C)c1NC(=O)N(C)C[C@@H]1Oc2ccc(NC(=O)Nc3ccc(F)cc3)cc2C(=O)N([C@H](C)CO)C[C@@H]1C gave an activation of -0.0779%. Compound CN1CCN(S(=O)(=O)c2ccc(NC(=O)C3CC=CCC3C(=O)O)cc2)CC1 (centres undefined) has an activation of 1.99%. For Cc1cc(C)c(NC(=O)CSc2nnc(-c3ccccc3)n2-c2ccc(F)cc2)c(C)c1, the activation was 1.56%. COc1ccc(NC(=O)c2ccc(OCC(=O)Nc3ccccc3F)cc2)cc1Cl showed an activation of 0.553%. With COc1ccc(NC(=O)N(C)C[C@@H]2Oc3ccc(NC(=O)Nc4ccccc4)cc3CC(=O)N([C@H](C)CO)C[C@@H]2C)cc1 the activation was -0.196%. CCOC(=O)CCSc1nnc2c3ccccc3n(C)c2n1 showed an activation of -0.845%. Compound Cc1noc(C)c1NC(=O)Nc1ccc2c(c1)C(=O)N([C@H](C)CO)C[C@@H](C)[C@@H](CN(C)C(=O)NC(C)C)O2 has an activation of 0.338%. Work on O=C(CSc1nnc(-c2ccccc2)n1-c1ccc(Cl)cc1)Nc1ccc(Cl)cc1 yielded an activation of -11.8%. CCc1cc(C)cc(OCC(O)Cn2cnc3ccccc32)c1 (centres undefined) showed an activation of -5.01%. In the case of CN1CCN(C(=O)CCc2nc(-c3ccc(Cl)cc3)no2)CC1, the activation is reported as -0.127%. For O=C(CSc1nnc2ccc3ccccc3n12)Nc1ccc2c(c1)OCCO2, the activation was 0.368%. For c1ccc(Nc2ncnc3sc(-c4ccccc4)cc23)cc1, the activation was -0.968%. Work on CCCC(=O)Nc1ncnc2c1ncn2[C@@H]1O[C@@H]2OP(=O)(O)OC[C@H]2[C@H]1OC(=O)CCC yielded an activation of 4.46%. CCOc1ccc2nc(Nc3nc(C)c(Cc4ccc(C)cc4)c(=O)[nH]3)nc(C)c2c1 gave an activation of -0.875%. Compound COc1ccc(C(=O)CSc2nnc(-c3cccc(C)c3)n2-c2ccccc2)cc1 has an activation of 1.1%. In the case of Cc1ccc(S(=O)(=O)N(C)C[C@@H]2Oc3c(NC(=O)C4CC4)cccc3C(=O)N([C@H](C)CO)C[C@H]2C)cc1, the activation is reported as 1.35%. O=C(Nc1cccs1)N1CCN(C(=O)C2CCCO2)CC1 (centres undefined) gave an activation of -0.0221%. For Cc1ccc(NC(=O)CSc2nnc(C)n2-c2ccc(F)cc2)cc1Cl, the activation was 0.0225%. For COc1ccc(S(=O)(=O)Nc2cccc3c2O[C@@H](CN(C)C(=O)Nc2ccccc2)[C@@H](C)CN([C@@H](C)CO)C3=O)cc1, the activation was -2.12%. Compound C[C@@H]1CN([C@@H](C)CO)C(=O)c2cc(NS(C)(=O)=O)ccc2O[C@@H]1CN(C)C(=O)Nc1ccc(F)cc1 has an activation of 2.2%. Work on O=C1c2ccccc2S(=O)c2ccccc2S(=O)(=O)N1Cc1ccccc1 (centres undefined) yielded an activation of -5.99%. In the case of Cc1ccc(Cl)cc1NC(=O)CN(c1cccc(Cl)c1C)S(C)(=O)=O, the activation is reported as -5.55%. Compound CS(=O)(=O)N(CC(=O)Nc1ccc2ccccc2c1)c1cc(Cl)c(Cl)cc1Cl has an activation of 1.79%. COc1ccc(S(=O)(=O)N(C)C[C@H]2Oc3ccc(NS(=O)(=O)c4ccc(F)cc4)cc3C(=O)N([C@H](C)CO)C[C@H]2C)cc1 gave an activation of 1.51%. COc1ccc(NC(=O)Nc2ccc3c(c2)C(=O)N([C@H](C)CO)C[C@@H](C)[C@H](CN(C)Cc2ccccc2)O3)cc1 showed an activation of -0.421%. C[C@H]1CN([C@@H](C)CO)C(=O)c2cc(NS(C)(=O)=O)ccc2O[C@H]1CN(C)C(=O)Nc1ccc(C(F)(F)F)cc1 showed an activation of 0.226%. O=C(NCc1ccccn1)C1CC(c2cccc(Br)c2)=NO1 (centres undefined) gave an activation of 1.86%. For C[C@H](CO)N1C[C@H](C)[C@@H](CN(C)S(C)(=O)=O)Oc2c(NC(=O)c3ccc(-c4nccs4)cc3)cccc2C1=O, the activation was 0.392%. Compound COc1ccc(C(=O)CSc2nc3ccc(OC)cc3[nH]2)cc1 has an activation of 0.352%. Work on Cc1noc(C)c1NC(=O)Nc1ccc2c(c1)C(=O)N([C@@H](C)CO)C[C@H](C)[C@H](CN(C)CC1CCCCC1)O2 yielded an activation of 1.03%. Work on C[C@@H]1CN([C@H](C)CO)C(=O)Cc2cc(NS(=O)(=O)c3ccc(F)cc3)ccc2O[C@H]1CN(C)C yielded an activation of 2.25%. For CS(=O)(=O)N(CC(=O)Nc1cc(Cl)ccc1Cl)c1ccc(Oc2ccccc2)cc1, the activation was 0.0184%. Cc1ccc(S(=O)(=O)Nc2ccc3c(c2)C(=O)N([C@H](C)CO)C[C@H](C)[C@H](CN(C)Cc2ccc(C(=O)Nc4ccccc4N)cc2)OCCCC[C@@H](C)O3)cc1 gave an activation of -0.831%. Compound O=C(Nc1ccccc1Cl)c1ccccc1S(=O)(=O)c1ccccc1[N+](=O)[O-] has an activation of 1.95%. With CS(=O)(=NS(=O)(=O)c1ccc(OC(F)(F)F)cc1)c1ccc(Cl)cc1 (centres undefined) the activation was 0.43%.
